Columns and labels:
[1] = tested on: Vero E6 infected with SARS-CoV-2; assay: morphology score (similarity to uninfected cells); higher = more like uninfected cells; details: 24 h
[2] = tested on: Vero E6 infected with SARS-CoV-2; assay: SARS-CoV-2 infection rate relative to infected DMSO; higher = more infection, active = 60 or less; details: 24 h

Row | SMILES | morphology score [1] | SARS-CoV-2 infection rate [2]
1 | Cc1ccc2c(c1)[C@H]1CN(C)CC[C@H]1N2 [stobadine] (10 µM) | 0.0748 | 98% (inactive)
2 | O=C(Nc1ccccc1)OCC(CN1CCCCC1)OC(=O)Nc1ccccc1 (configuration not stated) [diperodon] (10 µM) | -0.0894 | 108% (inactive)
3 | C=C(C)[C@@H]1CC[C@]2(CO)CC[C@]3(C)[C@H](CC[C@@H]4[C@@]5(C)CC[C@H](O)C(C)(C)[C@@H]5CC[C@]43C)[C@@H]12 (10 µM) | 0.000891 | 99.5% (inactive)
4 | OC[C@H]1O[C@H](O[C@H]2[C@H](O)[C@@H](O)[C@H](O)O[C@@H]2CO)[C@H](O)[C@@H](O)[C@@H]1O [D-(+)-maltose] (10 µM) | 0.129 | 86% (inactive)
5 | C[C@@H]1C[C@H]2[C@@H]3C[C@H](F)C4=CC(=O)C=C[C@]4(C)[C@@]3(F)[C@@H](O)C[C@]2(C)[C@@]1(O)C(=O)CO [flumethasone] (10 µM) | -0.0494 | 110% (inactive)
6 | CCn1c(N)c(C(=O)NC)c(=O)c2ccc(C#C[C@@](C)(O)COC)nc21 (10 µM) | 0.464 | 92% (inactive)
7 | C[n+]1ccccc1C=NO [pralidoxime] (10 µM) | -0.226 | 116% (inactive)
8 | O=S(=O)(c1ccccc1)N(CC(F)(F)F)c1ccc(C(O)(C(F)(F)F)C(F)(F)F)cc1 (10 µM) | 0.0275 | 104% (inactive)
9 | Cn1cnnc1Sc1c([N+](=O)[O-])ncn1C (10 µM) | 0.299 | 87% (inactive)
10 | CCCC[N+]1(C)[C@@H]2C[C@@H](OC(=O)[C@H](CO)c3ccccc3)C[C@H]1[C@@H]1O[C@@H]12 (some centres not stated) [butylscopolamine-bromide] (10 µM) | 0.191 | 102% (inactive)
11 | CO[C@@]1(NC(=O)C2SC(=C(C(N)=O)C(=O)O)S2)C(=O)N2C(C(=O)O)=C(CSc3nnnn3C)CS[C@@H]21 (some centres not stated) [cefotetan] (10 µM) | 0.104 | 98% (inactive)
12 | CC(=O)CC/C=C(\C)CC/C=C(\C)CC/C=C(\C)CCC=C(C)C [teprenone] (10 µM) | 0.0677 | 101% (inactive)
13 | C[C@@H]1O[C@@H](O[C@H]2[C@H](Oc3cc(O)c(C(=O)CCc4ccc(O)cc4)c(O)c3)O[C@H](CO)[C@@H](O)[C@@H]2O)[C@H](O)[C@H](O)[C@H]1O [naringin-dihydrochalcone] (10 µM) | 0.0437 | 107% (inactive)
14 | Cc1c(-c2ccc(-c3ccccc3F)cc2)nc2ccc(F)cc2c1C(=O)O [brequinar] (10 µM) | 0.115 | 95% (inactive)
15 | COc1cccc([C@H](O)C2CCN(CCc3ccc(F)cc3)CC2)c1OC [volinanserin] (10 µM) | -0.147 | 110% (inactive)
16 | O=c1ccn([C@@H]2O[C@H](CO)[C@@H](O)[C@H]2O)c(=O)[nH]1 [uridine] (10 µM) | 0.318 | 96.5% (inactive)
17 | NCCCNCCCCNCCCN [spermine] (10 µM) | 0.0211 | 107% (inactive)
18 | CS(=O)(=O)c1ccc([C@@H](O)[C@@H](CO)NC(=O)C(Cl)Cl)cc1 [thiamphenicol] (10 µM) | -0.172 | 118% (inactive)
19 | COc1cc(C(C)=O)ccc1O [apocynin] (10 µM) | 0.331 | 97% (inactive)
20 | COC(=O)/C=C/c1cccc(N(Cc2ccc(-c3ccc(N(C)C)cc3)cc2)C(=O)C2CCCCC2)c1 [fexaramine] (10 µM) | 0.272 | 86% (inactive)
21 | CCCNC(C)C(=O)Nc1c(C)csc1C(=O)OC (configuration not stated) [articaine] (10 µM) | 0.0926 | 98% (inactive)
22 | C[C@@H](NCCCc1cccc(C(F)(F)F)c1)c1cccc2ccccc12 [cinacalcet] (10 µM) | 0.845 | 20% (active)
23 | CCOc1nc2cccc(C(=O)OCc3oc(=O)oc3C)c2n1Cc1ccc(-c2ccccc2-c2noc(=O)[nH]2)cc1 [azilsartan-medoxomil] (10 µM) | -0.168 | 116% (inactive)
24 | Cc1cccc(Nc2nc(-c3ccncc3)cs2)c1 (0.833333 µM) | 0.455 | 61% (inactive)
25 | Cc1ncc([N+](=O)[O-])n1CC(O)CN1CCOCC1 (configuration not stated) [morinidazole] (10 µM) | 0.12 | 111% (inactive)
26 | CC(C)[C@H](CO)Nc1nc(Nc2cc(N)cc(Cl)c2)c2ncn(C(C)C)c2n1 [aminopurvalanol-a] (0.833333 µM) | -0.224 | 108% (inactive)
